Assay [1] is described as follows: qHTS assay for small molecule disruptors of the mitochondrial membrane potential - 1 hr assay (AID 651754; calls by dose curve; also: % is scaled to controls: 0 for no effect and ±100 for the full control effect; nearly all actives have a fitted effect of over 35% in size). An outline of the steps:
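In this qHTS format, a 1 hr compound treatment of HepG2 cells precedes Mito-MPS staining, and membrane potential is judged from aggregate (red) against monomer (green) fluorescence intensity.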
(In general: qHTS replaces the single test concentration by a dilution series.)

Assay [2] can be described thus: qHTS assay for small molecule disruptors of the mitochondrial membrane potential - 5 hr assay (AID 651755; calls by dose curve; also: % is scaled to controls: 0 for no effect and ±100 for the full control effect; nearly all actives have a fitted effect of over 40% in size). In short, it runs like this:
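Seed HepG2 overnight, add compound, incubate 5 hr at 37C and 5% CO2, stain 30 min with Mito-MPS, then measure monomer (490/535 nm) and aggregate (540/590 nm) fluorescence.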

The target in assay [3] is Tumor necrosis factor (Homo sapiens) (UniProt P01375). Kind of assay: qHTS assay to identify small molecules that stimulate Tumor Necrosis Factor-alpha (TNF-alpha) secretion (AID 651757; active = well fitted curve in the direction sought with a large enough effect in the signal ratio; the % refers to the signal ratio; also: 0% is about no effect). An outline of the steps: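 Using 3000 THP-1 cells per well, compounds and controls were applied for 17 hrs at 37 C. Detection followed with two labeled anti-TNF-alpha antibodies (cryptate donor, XL665 acceptor) for 3 hr at room temperature, measured by TR-FRET.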

Assay [4] has as its target Peroxisome proliferator-activated receptor alpha (Homo sapiens) (UniProt Q07869). Kind of assay: qHTS assay for small molecule agonists of the peroxisome proliferator-activated receptor alpha (PPARalpha) signaling pathway (AID 651778). Also: potency is read from the fitted curve at half-maximal effect. As to max response: % of control where 0% means no effect. The settings on record: PathHunter PPARalpha complementation, chemiluminescence, 6 h; max response: active compounds read high. In short, it runs like this: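 Cells plated at 2,000/well and held overnight at 37 C, 5% CO2, then compound added by pin tool for 6 hr; after PathHunter detection reagent and 60 min at room temperature, chemiluminescence from enzyme complementation was read.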

A short description of assay [5]: qHTS assay for small molecule agonists of the antioxidant response element (ARE) signaling pathway measured by Nrf2-dependant transcriptional activity (AID 720636; active = well fitted curve in the direction sought with a large enough effect in the repeat runs; an effect the other way counts as inactive or inconclusive;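 also: HepG2 cells with an ARE-driven luciferase reporter; % of control where 0% means no effect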). In short, it runs like this: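 ONE-Glo luminescence, read 30 min after reagent addition at room temperature, reflected ARE reporter activity in HepG2 cells that had been incubated with compound for 16 hr at 37 C in 1% dialyzed FBS.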

Assay [6] can be described thus: qHTS assay for small molecule agonists of the antioxidant response element (ARE) signaling pathway measured by Nrf2-dependant transcriptional activity - cell viability counter screen (AID 720653; active = well fitted curve in the direction sought with a large enough effect in the repeat runs; an effect the other way counts as inactive or inconclusive; also: % is scaled to controls: 0 for no effect and ±100 for the full control effect). As to conditions: ARE-bla HepG2 viability, CellTiter-Glo ATP luminescence, 16 h; active compounds read low. An outline of the steps: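 ARE-bla HepG2 cells (2,000/well) rested 5 hrs at 37C/5% CO2, then exposed to compounds in DMSO for 16 hrs. Viability was read in the same wells as intracellular ATP by luminescence, 30 min at room temperature after reagent addition.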

A short description of assay [7]: qHTS Assay for Identifying Gametocytocidal Compounds (AID 743244). Also: potency is read from the fitted curve at half-maximal effect.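 As to max response: % is scaled to controls: 0 for no effect and ±100 for the full control effect; actives lower the fluorescent signal which means gametocytes are killed.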 As to conditions: P. falciparum 3D7 stage III-V gametocytes, alamarBlue, 72 h; max response: active compounds read low. In short, it runs like this: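 Stage III–V gametocytes of P. falciparum 3D7 were seeded at 20,000 cells/well onto pre-dispensed compounds. After 72 h, 37 °C, 5% CO2, alamarBlue was added for another 24 h.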

The nature of assay [8]: qHTS assay to identify small molecules that stimulate interleukin-8 (IL-8) secretion (AID 651758; active = well fitted activation curve with a large enough effect in the signal ratio; the % refers to the signal ratio; also: 0% is about no effect). An outline of the steps:
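Quantitative HTS in THP-1 monocytic cells at 2000 cells per well, with 16 hrs compound incubation at 37 C. IL-8 in the medium was then quantified by HTRF immunoassay, read after 1-3 hrs at room temperature.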

The nature of assay [9]: qHTS assay for environmental chemicals that activate the Aryl hydrocarbon Receptor (AhR) signaling pathway (AID 651777). Also: % of control where 0% means no effect; nearly all actives have a fitted effect of over 15% in size. As to conditions: 1A2-DRE human hepatoma cells, luciferase, 24 h; active compounds read high. In short, it runs like this:
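Following a 24 hr incubation with test chemicals at 37 C and 5% CO2, 1A2-DRE human hepatoma cells received One-Glo reagent; after 30 min at room temperature, luciferase output reflected CYP1A2 induction via AhR.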

A short description of assay [10]: qHTS assay for small molecule antagonists of the retinoid-related orphan receptor gamma (ROR-gamma) signaling pathway - cell viability counter screen (AID 720652; active = well fitted curve in the direction sought with a large enough effect in the repeat runs; an effect the other way counts as inactive or inconclusive;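 also: series mostly up to about 92 µM; compound exposure lasted 16 hr before ATP read; % is scaled to controls: 0 for no effect and ±100 for the full control effect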). In short, it runs like this:
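ATP-based viability readout in the ROR-gamma reporter CHO cells after 16 hr compound exposure under doxycycline induction.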

Assay [11] is described as follows: qHTS assay for cell viability of HEK293 cells (AID 743288). Also: % is scaled to controls: 0 for no effect and ±100 for the full control effect; nearly all actives have a fitted effect of over 50% in size. The settings on record: ATP luminescence (CellTiter-Glo), 18 h, active compounds read low. An outline of the steps: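 Readout is luciferase-coupled ATP content (CellTiter-Glo luminescence, 30 min room temperature) as a measure of metabolically competent cells. Parental HEK293 cells were plated 5 h or more before compound addition, then treated 18 h at 37 C.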

A short description of assay [12]: qHTS assay for cell viability of the p53RE-bla HCT-116 cell line (AID 743292). Also: % is scaled to controls: 0 for no effect and ±100 for the full control effect; nearly all actives have a fitted effect of over 55% in size. An outline of the steps: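 After plating at 4,000 cells per well and a 5 h rest at 37 C, HCT-116 cells carrying p53RE-bla received test chemicals in DMSO. Sixteen hours later at 37 C, CellTiter-Glo was added and luminescence recorded following 30 min at room temperature.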
Assay [13] in a line: qHTS for small molecule inhibitors of Yes1 kinase: Counter Assay (AID 686950).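 Also: no kinase present so only ADP-Glo detection of a fixed ADP amount is tested; luminescence from ADP-Glo reporting ADP in a fixed ATP and ADP mixture; series mostly up to about 77 µM; 0% = DMSO wells with ATP plus ADP and -100% = ATP-only wells without ADP.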 In short, it runs like this:
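Measuring interference with ADP-Glo, the assay ran 60 min at room temperature on an ATP/ADP mix lacking enzyme. Values were normalized to ATP-plus-ADP (maximum) and ATP-only (minimum) DMSO controls.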

In assay [14] the target is Tyrosine-protein kinase Yes (Homo sapiens) (UniProt P07947). Kind of assay: qHTS for small molecule inhibitors of Yes1 kinase: Primary Screen (AID 686947).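 Also: plate controls were DMSO with enzyme for no effect and no-enzyme DMSO wells for full effect; nearly all actives have a fitted effect of over 60% in size.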 An outline of the steps:
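In this qHTS format, inhibition is expressed relative to DMSO controls with enzyme (maximum) and without enzyme (minimum). The 60 min room-temperature reaction uses 0.1 mM ATP, with ADP detected by luminescence.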

Assay [15] deals with Nuclear receptor ROR-gamma (Homo sapiens) (UniProt P51449). Kind of assay: qHTS assay for small molecule antagonists of the retinoid-related orphan receptor gamma (ROR-gamma) signaling pathway (AID 651802).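 Also: luciferase reporter luminescence driven by ROR response element; series mostly up to about 92 µM; % is scaled to controls: 0 for no effect and ±100 for the full control effect; nearly all actives have a fitted effect of over 60% in size.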 In short, it runs like this: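 Doxycycline-induced reporter activity in engineered CHO cells (TET-inducible ROR, RORE-LUC) was measured by luminescence after 16hr compound exposure at 37C.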

Several values for one entry are separate records, joined by “and”; a condition that tells them apart may be missing. Identical values can stand only once. Values without a mark were called inactive. Results filed as inconclusive are left out. Activity calls are given as the source filed them. Unless noted, calls follow the shape of the dose curve; as a rule, active = well fitted curve in the direction sought with a large enough effect; inconclusive = small, poorly fitted or top-dose-only effect, or another doubt; inactive = no such curve, though single readings can be large; an effect the other way counts as inactive or inconclusive.

Chain of Tumor necrosis factor (Homo sapiens) (P01375 whole entry, looked up): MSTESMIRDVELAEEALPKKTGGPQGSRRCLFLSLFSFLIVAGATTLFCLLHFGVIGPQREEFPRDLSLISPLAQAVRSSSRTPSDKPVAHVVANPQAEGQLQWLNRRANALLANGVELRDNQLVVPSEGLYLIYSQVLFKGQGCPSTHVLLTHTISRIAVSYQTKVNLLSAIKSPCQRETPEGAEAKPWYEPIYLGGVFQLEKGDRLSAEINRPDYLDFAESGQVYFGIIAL
Chain of Peroxisome proliferator-activated receptor alpha (Homo sapiens) (Q07869 whole entry, looked up): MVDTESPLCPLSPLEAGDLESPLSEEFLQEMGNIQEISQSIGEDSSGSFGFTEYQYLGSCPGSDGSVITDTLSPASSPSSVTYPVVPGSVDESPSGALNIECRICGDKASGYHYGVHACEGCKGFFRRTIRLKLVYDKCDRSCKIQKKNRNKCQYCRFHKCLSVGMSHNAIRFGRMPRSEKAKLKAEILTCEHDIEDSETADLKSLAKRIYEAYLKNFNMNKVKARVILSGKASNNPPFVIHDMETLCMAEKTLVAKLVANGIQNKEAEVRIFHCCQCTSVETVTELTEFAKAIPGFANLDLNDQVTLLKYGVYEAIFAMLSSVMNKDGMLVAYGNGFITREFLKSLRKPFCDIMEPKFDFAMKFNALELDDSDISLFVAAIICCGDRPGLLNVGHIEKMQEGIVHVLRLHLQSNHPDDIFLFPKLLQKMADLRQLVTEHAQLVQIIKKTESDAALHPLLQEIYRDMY
Chain of Nuclear receptor ROR-gamma (Homo sapiens) (P51449 whole entry, looked up): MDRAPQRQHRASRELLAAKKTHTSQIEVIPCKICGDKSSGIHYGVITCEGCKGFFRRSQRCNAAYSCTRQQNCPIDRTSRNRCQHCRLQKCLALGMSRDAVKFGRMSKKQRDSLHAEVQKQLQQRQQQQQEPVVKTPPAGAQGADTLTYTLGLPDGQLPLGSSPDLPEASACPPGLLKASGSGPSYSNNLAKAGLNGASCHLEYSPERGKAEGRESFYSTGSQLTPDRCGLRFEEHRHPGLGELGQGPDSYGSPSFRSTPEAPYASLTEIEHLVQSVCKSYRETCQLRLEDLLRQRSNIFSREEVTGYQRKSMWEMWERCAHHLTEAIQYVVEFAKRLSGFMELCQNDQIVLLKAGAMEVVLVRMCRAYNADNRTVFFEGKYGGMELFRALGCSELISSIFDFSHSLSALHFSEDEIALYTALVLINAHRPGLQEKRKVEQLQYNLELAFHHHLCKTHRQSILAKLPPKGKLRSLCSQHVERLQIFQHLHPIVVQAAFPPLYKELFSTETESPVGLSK
Chain of Tyrosine-protein kinase Yes (Homo sapiens) (P07947 whole entry, looked up): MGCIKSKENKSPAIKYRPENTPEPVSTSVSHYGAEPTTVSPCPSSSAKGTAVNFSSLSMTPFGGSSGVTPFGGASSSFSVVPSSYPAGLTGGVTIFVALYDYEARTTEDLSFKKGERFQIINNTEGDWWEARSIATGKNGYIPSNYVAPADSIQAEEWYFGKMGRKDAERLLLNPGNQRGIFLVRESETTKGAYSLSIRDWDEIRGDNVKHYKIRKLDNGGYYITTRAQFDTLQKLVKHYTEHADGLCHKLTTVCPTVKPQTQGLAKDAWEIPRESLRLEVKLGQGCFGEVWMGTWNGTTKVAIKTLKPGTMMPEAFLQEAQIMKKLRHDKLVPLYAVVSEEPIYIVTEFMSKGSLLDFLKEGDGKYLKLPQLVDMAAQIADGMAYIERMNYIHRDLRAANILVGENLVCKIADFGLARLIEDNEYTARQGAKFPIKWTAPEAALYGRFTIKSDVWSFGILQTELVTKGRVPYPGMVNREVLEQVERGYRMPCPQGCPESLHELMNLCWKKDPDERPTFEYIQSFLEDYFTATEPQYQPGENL

For the molecule `O=CCCCC=O`, the molecule was classed as inactive in [1], in [2], in assay [3] and in assay [5]. Further, the max response in [4] was -1.75%; in [6] it was -17.7%; in assay [7], -1.12%.

In the case of `IC(I)I`, the outcome in [3], in assay [5], in [10] and in assay [12] was inactive. Also, in assay [8], the Potency result is “inactive”. Also, the activation in assay [9] is 3.72%. Also, the max response in assay [4] is -6.19% and -2.33%; in [6], 1.96% and -3.08%; in assay [7], 8.07%; in assay [11], -1.78% and -16.4%.

Regarding `CCCCCCCC/C=C\CCCCCCCC(=O)O`, the molecule was called inactive in assay [1], in assay [2], in [3], in assay [5], in assay [10] and in assay [12]. In [8], the Potency entry was “inactive”. Moreover, the activation in [9] was -1.87% and 0.641%. Also, the Potency in assay [4] is 35.5 µM (active). The max response is -10.5% and 3.78% in assay [6]; 5.58% in [7]; -8.54% and -13.9% in assay [11].

Regarding `C[C@@H]1CCN(C(=O)CC#N)C[C@@H]1N(C)c1ncnc2[nH]ccc12`, in [13], the call was inactive. The max response in assay [7] is 9.63%.

As for `C[C@H]1C[C@H]2[C@@H]3CCC4=CC(=O)C=C[C@]4(C)[C@@]3(F)[C@@H](O)C[C@]2(C)[C@@]1(O)C(=O)CO`, in assay [9], the activation was -2.62%. In addition, the max response in assay [4] was -0.118%; in assay [6], -19.2%; in assay [7], -4.91%; in assay [11], -14.2%. The result in assay [5] and in [12] was inactive.

As to `O=S(=O)(O)O`, the molecule was classed as inactive in [1], in assay [2], in [3], in assay [5], in assay [10] and in assay [12]. In addition, in [8], the Potency result was “inactive”. Moreover, in [9], the activation is -0.349% and 1.61%. For the same molecule, the max response in assay [4] was -1.64% and -3.82%; in assay [6], -6.94% and 4.69%; in assay [7], -4.98%; in [11], 9.97% and -5.38%.

In the case of `Cc1nnc(C(C)C)n1C1CC2CCC(C1)N2CC[C@H](NC(=O)C1CCC(F)(F)CC1)c1ccccc1` (stereo partly drawn), the molecule was classed as inactive in [13]. Moreover, in [7], the max response was 3.23%.

With `CC(C)(C)NC(=O)[C@@H]1C[C@@H]2CCCC[C@@H]2CN1C[C@@H](O)[C@H](Cc1ccccc1)NC(=O)[C@H](CC(N)=O)NC(=O)c1ccc2ccccc2n1`, the call in [1], in assay [2] and in assay [3] was inactive. In [9], the activation is 0.529%. The max response in [4] was -0.457%; in assay [6], -9.17%; in assay [11], -26%. Also, the Potency in assay [7] is 10 µM (active).

For the molecule `COC(=O)C1=C(C)NC(C)=C(C(=O)OCCCN2CCC(c3ccccc3)(c3ccccc3)CC2)[C@H]1c1cccc([N+](=O)[O-])c1`, in [14], the Potency result was “inactive”. In assay [13], the result was inactive. Also, the Potency in assay [7] was 14.8 µM (active).

As for `CC(C)=O`, the outcome in assay [1], in assay [2], in [3], in assay [15], in assay [5] and in assay [10] was inactive. The outcome in assay [12] was inactive. Also, in assay [9], the activation is -1.82%. Also, the max response is -7.67% in assay [4], -3.47% in [6], -8.02% in assay [7] and -4.51% in assay [11].

As for `CC1=C2[C@@H]([C@H](C)CC[C@H]2/C=C(\C)C(=O)O)[C@H](O)C1`, the result in [1], in [2], in [3], in assay [15], in [5] and in assay [10] was inactive. For the same molecule, the molecule was called inactive in [12]. For the same molecule, the Potency result in [8] was “inactive”. The activation in assay [9] is 1.08%. In addition, the results for the max response in assay [4], in assay [6] and in assay [11] were -2.98%, -8.96% and -12%, respectively.

Turning to `CC(O)CO` (stereo not drawn), the molecule was called inactive in [1], in [2], in assay [3], in [15], in assay [5] and in assay [10]. Moreover, the molecule was classed as inactive in assay [12]. Besides, in [8], the Potency entry is “inactive”. Besides, the activation in assay [9] was -1.84% and -0.0903%. For the same molecule, the max response was 4.63% and -8.84% in assay [4]; -5.98% and -4.66% in [6]; 5.22% in assay [7]; 4.22% and 2.43% in assay [11].

`CCOc1ccc2c(c1)C(C)=CC(C)(C)N2`: the result in assay [1], in assay [2], in [3], in [15], in [10] and in [12] was inactive. Further, the activation in assay [9] was 3.55% and 2.98%. Moreover, the max response is -4.24% and -2.12% in assay [4]; -1.53% and -25.3% in assay [6]; -17.1% and -27.7% in assay [11].

As to `CC(NC(=O)Cc1cc(F)cc(F)c1)C(=O)NC(C(=O)OC(C)(C)C)c1ccccc1` (stereo not drawn), the Potency result in assay [14] is “inactive”. In assay [13], the molecule was classed as inactive. For the same molecule, the max response in assay [7] was 8.47%.

The values above are taken from PubChem BioAssay (NCATS).
